Assays:
Assay in all cases: DAPPL (digital affinity profiling via proximity ligation, sequencing); 10 mM Tris-HCl pH 7.5, 50 mM NaCl, 1 mM DTT, 4% glycerol, room temperature, 30 min; GST-TFs on glutathione beads, 16-mer random dsDNA library, 0.1% formaldehyde crosslink after washing; high values mean tight binding
Details in all cases: protein: recombinant; tags: N-terminal GST; dsDNA, one strand shown
FLI1 = target: T1, FLI1 (Homo sapiens, UniProt Q01543 1-452)
T1 sequence: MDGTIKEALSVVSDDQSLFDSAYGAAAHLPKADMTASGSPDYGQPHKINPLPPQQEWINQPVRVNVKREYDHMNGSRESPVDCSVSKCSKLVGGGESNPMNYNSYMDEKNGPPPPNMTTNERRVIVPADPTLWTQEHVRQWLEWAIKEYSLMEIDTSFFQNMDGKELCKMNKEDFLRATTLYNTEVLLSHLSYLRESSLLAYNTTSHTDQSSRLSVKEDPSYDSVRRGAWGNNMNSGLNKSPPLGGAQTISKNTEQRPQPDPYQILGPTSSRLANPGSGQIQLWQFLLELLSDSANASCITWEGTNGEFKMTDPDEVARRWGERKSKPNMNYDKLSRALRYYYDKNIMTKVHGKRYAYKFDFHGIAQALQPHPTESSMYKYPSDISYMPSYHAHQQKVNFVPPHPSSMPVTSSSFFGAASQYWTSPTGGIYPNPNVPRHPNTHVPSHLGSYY
Outline: (§1)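 After expression in yeast as GST fusions, human transcription factors were bound to glutathione beads, DNA-barcoded and mixed with a tag-only sample. The pools were incubated with 200 nmole of a 16-mer random double-stranded DNA library in Tris/NaCl/DTT/glycerol buffer (30 min, room temperature), washed and crosslinked with 0.1% formaldehyde. Proximity ligation with BsaI/T4 ligase ran for 1 h at 37 °C, before PCR amplification and sequencing on an Illumina NextSeq500. Binding signal is a hexamer's read frequency for a factor divided by its frequency for the tag-only sample.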

ELK1 = target: T2, ELK1 (Homo sapiens, UniProt P19419 1-428)
T2 sequence: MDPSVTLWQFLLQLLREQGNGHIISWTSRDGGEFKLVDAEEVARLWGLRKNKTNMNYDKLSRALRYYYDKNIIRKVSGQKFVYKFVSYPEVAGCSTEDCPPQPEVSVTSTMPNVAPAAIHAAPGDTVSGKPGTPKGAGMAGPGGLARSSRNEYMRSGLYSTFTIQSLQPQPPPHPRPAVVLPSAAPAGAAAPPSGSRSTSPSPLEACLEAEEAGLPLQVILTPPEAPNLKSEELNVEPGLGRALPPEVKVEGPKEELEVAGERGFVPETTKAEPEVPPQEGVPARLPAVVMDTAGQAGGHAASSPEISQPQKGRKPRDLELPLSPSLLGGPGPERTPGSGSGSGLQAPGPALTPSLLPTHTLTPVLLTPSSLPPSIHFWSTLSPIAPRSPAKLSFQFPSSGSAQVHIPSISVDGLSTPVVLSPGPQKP
Outline: as §1

GABPA = target: T3, GABPA (Homo sapiens, UniProt Q06546 1-454)
T3 sequence: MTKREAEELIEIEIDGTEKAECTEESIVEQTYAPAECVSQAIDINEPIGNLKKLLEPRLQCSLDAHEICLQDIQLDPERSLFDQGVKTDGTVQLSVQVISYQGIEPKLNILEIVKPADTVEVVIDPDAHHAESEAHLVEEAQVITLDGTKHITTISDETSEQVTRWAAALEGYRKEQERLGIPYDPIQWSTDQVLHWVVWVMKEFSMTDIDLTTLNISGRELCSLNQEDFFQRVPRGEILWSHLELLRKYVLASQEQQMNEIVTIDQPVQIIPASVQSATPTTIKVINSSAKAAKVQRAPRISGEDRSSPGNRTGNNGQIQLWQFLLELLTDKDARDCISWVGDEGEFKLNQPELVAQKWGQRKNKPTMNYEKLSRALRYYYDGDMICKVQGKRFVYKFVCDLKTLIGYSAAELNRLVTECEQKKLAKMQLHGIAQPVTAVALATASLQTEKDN
Outline: as §1

ERG = target: T4, ERG (Homo sapiens, UniProt P11308 1-479)
T4 sequence: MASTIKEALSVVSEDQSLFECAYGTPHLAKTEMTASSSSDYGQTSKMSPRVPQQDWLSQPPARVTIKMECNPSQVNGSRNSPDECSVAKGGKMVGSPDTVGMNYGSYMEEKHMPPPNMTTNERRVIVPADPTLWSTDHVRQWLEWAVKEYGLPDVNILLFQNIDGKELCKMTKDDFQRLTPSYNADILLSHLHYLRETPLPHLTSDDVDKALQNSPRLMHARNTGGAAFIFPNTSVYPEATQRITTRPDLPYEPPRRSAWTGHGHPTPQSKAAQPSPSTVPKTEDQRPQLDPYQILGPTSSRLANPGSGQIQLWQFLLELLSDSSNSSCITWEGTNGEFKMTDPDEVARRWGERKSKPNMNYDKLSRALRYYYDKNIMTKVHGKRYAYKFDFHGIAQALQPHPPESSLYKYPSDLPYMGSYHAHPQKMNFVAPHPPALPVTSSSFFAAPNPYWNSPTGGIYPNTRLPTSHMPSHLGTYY
Outline: as §1

ELF1 = ELF1 (Homo sapiens, UniProt P32519 1-619)
Chain of ELF1 (P32519 whole entry): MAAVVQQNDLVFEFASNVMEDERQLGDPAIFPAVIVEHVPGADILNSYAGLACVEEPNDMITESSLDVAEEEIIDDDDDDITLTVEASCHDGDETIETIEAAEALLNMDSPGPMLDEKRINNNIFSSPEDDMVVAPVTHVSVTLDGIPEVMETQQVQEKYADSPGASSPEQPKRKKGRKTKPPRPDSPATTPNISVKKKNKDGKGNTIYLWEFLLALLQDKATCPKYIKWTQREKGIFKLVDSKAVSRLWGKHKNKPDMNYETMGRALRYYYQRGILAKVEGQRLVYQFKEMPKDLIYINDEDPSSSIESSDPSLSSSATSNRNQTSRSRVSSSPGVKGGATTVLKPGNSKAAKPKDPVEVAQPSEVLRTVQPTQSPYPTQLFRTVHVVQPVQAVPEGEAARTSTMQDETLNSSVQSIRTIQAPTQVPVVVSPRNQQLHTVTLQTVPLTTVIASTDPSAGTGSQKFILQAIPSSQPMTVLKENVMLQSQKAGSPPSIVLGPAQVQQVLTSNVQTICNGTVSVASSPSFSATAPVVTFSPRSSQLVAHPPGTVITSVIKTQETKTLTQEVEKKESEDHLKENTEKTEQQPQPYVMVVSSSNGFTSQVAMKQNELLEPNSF
Outline: as §1

EHF = target: T5, EHF (Homo sapiens, UniProt Q9NZC4 1-300)
T5 sequence: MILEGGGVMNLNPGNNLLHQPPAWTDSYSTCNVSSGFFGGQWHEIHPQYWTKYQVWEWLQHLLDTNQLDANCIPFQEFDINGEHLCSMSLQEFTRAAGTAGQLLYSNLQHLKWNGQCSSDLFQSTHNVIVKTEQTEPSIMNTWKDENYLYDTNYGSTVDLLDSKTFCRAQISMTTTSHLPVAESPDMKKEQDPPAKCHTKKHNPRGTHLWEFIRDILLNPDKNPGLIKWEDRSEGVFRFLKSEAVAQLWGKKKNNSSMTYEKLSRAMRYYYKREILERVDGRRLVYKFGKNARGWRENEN
Outline: as §1

SPI1 = SPI1 (Homo sapiens, UniProt P17947 1-270)
Outline: as §1

SPIB = SPIB (Homo sapiens, UniProt Q01892 1-262)
Chain of SPIB (Q01892 whole entry): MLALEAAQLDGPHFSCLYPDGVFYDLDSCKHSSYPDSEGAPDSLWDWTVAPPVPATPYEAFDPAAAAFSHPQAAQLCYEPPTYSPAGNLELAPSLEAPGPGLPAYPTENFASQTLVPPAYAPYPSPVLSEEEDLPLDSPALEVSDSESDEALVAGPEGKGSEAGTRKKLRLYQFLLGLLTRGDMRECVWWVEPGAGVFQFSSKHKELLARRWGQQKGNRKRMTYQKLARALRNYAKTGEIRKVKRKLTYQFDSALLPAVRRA
Outline: as §1

ELK3 = target: T6, ELK3 (Homo sapiens, UniProt P41970 1-407)
T6 sequence: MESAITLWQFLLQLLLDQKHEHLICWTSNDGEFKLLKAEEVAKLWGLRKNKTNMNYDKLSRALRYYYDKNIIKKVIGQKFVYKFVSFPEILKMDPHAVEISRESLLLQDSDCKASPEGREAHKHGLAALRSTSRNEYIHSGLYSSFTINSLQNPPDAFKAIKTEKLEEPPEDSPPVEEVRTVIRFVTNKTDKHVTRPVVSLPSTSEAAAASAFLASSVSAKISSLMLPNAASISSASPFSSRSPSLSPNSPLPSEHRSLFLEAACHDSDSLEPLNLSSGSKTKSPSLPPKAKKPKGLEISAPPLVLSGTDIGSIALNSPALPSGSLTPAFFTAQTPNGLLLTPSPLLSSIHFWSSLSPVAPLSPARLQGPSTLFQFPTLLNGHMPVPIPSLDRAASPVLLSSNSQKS
Outline: as §1

TTTCCT
binding signal (FLI1): 2.49 fold enrichment (6-mer frequency, TF over GST control)
binding signal (ELK1): 2.32 fold enrichment (6-mer frequency, TF over GST control)
binding signal (GABPA): 2.32 fold enrichment (6-mer frequency, TF over GST control)
binding signal (ERG): 2.72 fold enrichment (6-mer frequency, TF over GST control)
binding signal (ELF1): 2.19 fold enrichment (6-mer frequency, TF over GST control)
binding signal (EHF): 2.4 fold enrichment (6-mer frequency, TF over GST control)
binding signal (SPI1): 2.33 fold enrichment (6-mer frequency, TF over GST control)
binding signal (SPIB): 2.52 fold enrichment (6-mer frequency, TF over GST control)
binding signal (ELK3): 2.53 fold enrichment (6-mer frequency, TF over GST control)
